The values that follow come from PubChem BioAssay (NCI).

Values joined by “and” are separate entries in the source; they are usually repeats but may differ in a detail not shown here. Identical values can stand only once. About 83,000 compounds went through this panel and 20% of them were active in at least one assay; those are over-represented in the sample as a whole.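 How to read the values: 0–100, growth inhibition (40 = 60% inhibited); 0, no net growth; -100 to 0, cell death (-40 = 40% of starting cells died; -100 = all dead).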 The source holds several records for some structures; these can differ, active in one and inactive in another. Active and inactive are the calls of the source. The calls were made as follows: active = growth percent below 10; inactive = the rest.

Test systems include NCI-H226 lung; NCI-H322M lung; NCI-H460 lung; HOP-92 NSCLC; NCI-H522 lung; A549/ATCC NSCLC; 786-0 renal; COLO 205 colon; DU-145 prostate; K-562 leukemia; MALME-3M melanoma; MDA-MB-231 breast; RXF 393 renal; SF-268 CNS; SF-295 CNS; SF-539 CNS; UACC-257 melanoma; M14 melanoma; HOP-62 NSCLC.
Assay in all cases: NCI-60 one-dose screen, 48 h (100 = growth as untreated, 0 = no growth, -100 = all killed)
The test system of a further test is NCI-H23 lung. To be noted: 10 µM unless noted.

`CCN(CC)CCNc1ccc(C)c2sc3ccccc3c(=O)c12` (tested in a mixture with another compound): the growth with NCI-H23 lung was 46.1% (inactive) and 52.4% (inactive); in the test on NCI-H226 lung (10 µM unless noted), 64.9% (inactive) and 64.7% (inactive); in the test on NCI-H322M lung (10 µM unless noted) it was 30% (inactive) and 56% (inactive); with NCI-H460 lung (10 µM unless noted), 8.45% (active) and 5.28% (active); in the test on HOP-92 NSCLC (10 µM unless noted), 68.6% (inactive) and 38.1% (inactive); in the test on NCI-H522 lung (10 µM unless noted), 22.6% (inactive) and 39.6% (inactive). Besides, the growth was 21.9% (inactive) and 19.8% (inactive) in the test with A549/ATCC NSCLC (10 µM unless noted); 33.7% (inactive) and 37.3% (inactive) in the test with 786-0 renal (10 µM unless noted); 27% (inactive) and 14.7% (inactive) with COLO 205 colon (10 µM unless noted); 36% (inactive) and 39.4% (inactive) in the test with DU-145 prostate (10 µM unless noted); 0.322% (active) and 13.3% (inactive) with K-562 leukemia (10 µM unless noted); 30.9% (inactive) and 48.2% (inactive) in the test on MALME-3M melanoma (10 µM unless noted). In addition, the growth was 18.3% (inactive) and 24.8% (inactive) with MDA-MB-231 breast (10 µM unless noted); -9.22% (active) and 16.4% (inactive) with RXF 393 renal (10 µM unless noted); 36.2% (inactive) and 24.3% (inactive) in the test with SF-268 CNS (10 µM unless noted); 35.4% (inactive) and 40.9% (inactive) in the test with SF-295 CNS (10 µM unless noted); 38.6% (inactive) and 32% (inactive) with SF-539 CNS (10 µM unless noted); -52.9% (active) and -51.9% (active) with UACC-257 melanoma (10 µM unless noted). For the same compound, the growth in the test on M14 melanoma (10 µM unless noted) is -50.9% (active) and -40.5% (active).
In the case of `CC1(c2ccc3ccccc3c2)CCC(=O)O1` (stereo not given), the growth was 95% (inactive) with NCI-H23 lung; 110% (inactive) with NCI-H226 lung (10 µM unless noted); 93.5% (inactive) with HOP-62 NSCLC (10 µM unless noted); 112% (inactive) in the test on NCI-H460 lung (10 µM unless noted); 106% (inactive) in the test on HOP-92 NSCLC (10 µM unless noted); 91.3% (inactive) in the test with NCI-H522 lung (10 µM unless noted). The growth is 101% (inactive) in the test with A549/ATCC NSCLC (10 µM unless noted); 103% (inactive) in the test on 786-0 renal (10 µM unless noted); 99.3% (inactive) with COLO 205 colon (10 µM unless noted); 107% (inactive) in the test with DU-145 prostate (10 µM unless noted); 86.7% (inactive) in the test on K-562 leukemia (10 µM unless noted); 96.8% (inactive) with MALME-3M melanoma (10 µM unless noted). Also, the growth was 111% (inactive) in the test on MDA-MB-231 breast (10 µM unless noted); 104% (inactive) with RXF 393 renal (10 µM unless noted); 99.7% (inactive) with SF-268 CNS (10 µM unless noted); 107% (inactive) with SF-295 CNS (10 µM unless noted); 95.7% (inactive) in the test on SF-539 CNS (10 µM unless noted); 96.5% (inactive) in the test on UACC-257 melanoma (10 µM unless noted). Also, the growth in the test with M14 melanoma (10 µM unless noted) was 117% (inactive).
Turning to `CCCCCCCCCCCCCCCc1ccc(Cl)c(O)c1Cl` (tested in a mixture with another compound), the growth is 5.35% (active) in the test on NCI-H226 lung (0.25 µM); 93.6% (inactive) in the test with NCI-H226 lung (10 µM); 61.5% (inactive) with NCI-H322M lung (0.25 µM); 107% (inactive) in the test on NCI-H322M lung (10 µM); 19% (inactive) with HOP-62 NSCLC (0.25 µM); 97.5% (inactive) in the test with HOP-62 NSCLC (10 µM). Further, the growth in the test with NCI-H460 lung (0.25 µM) was 5.78% (active); in the test on NCI-H460 lung (10 µM) it was 104% (inactive); in the test on HOP-92 NSCLC (0.25 µM) it was 17.5% (inactive); in the test on HOP-92 NSCLC (10 µM) it was 105% (inactive); in the test on NCI-H522 lung (0.25 µM), 12.1% (inactive); in the test on NCI-H522 lung (10 µM) it was 83.1% (inactive). Also, the growth with A549/ATCC NSCLC (0.25 µM) is 38.5% (inactive); in the test with A549/ATCC NSCLC (10 µM) it was 71.9% (inactive); with 786-0 renal (0.25 µM), 15.6% (inactive); with 786-0 renal (10 µM), 107% (inactive); in the test with COLO 205 colon (0.25 µM) it was 49.3% (inactive); in the test on COLO 205 colon (10 µM) it was 114% (inactive). Also, the growth is 18.4% (inactive) in the test on DU-145 prostate (0.25 µM); 106% (inactive) in the test with DU-145 prostate (10 µM); 30.5% (inactive) with K-562 leukemia (0.25 µM); 92.3% (inactive) in the test with K-562 leukemia (10 µM); 22.7% (inactive) in the test with MALME-3M melanoma (0.25 µM); 100% (inactive) in the test on MALME-3M melanoma (10 µM). Further, the growth in the test on MDA-MB-231 breast (0.25 µM) was 59.1% (inactive); in the test with MDA-MB-231 breast (10 µM), 97.9% (inactive); in the test on RXF 393 renal (0.25 µM) it was 60.3% (inactive); in the test with RXF 393 renal (10 µM), 106% (inactive); with SF-268 CNS (0.25 µM) it was 31.4% (inactive); in the test on SF-268 CNS (10 µM) it was 94.9% (inactive). Moreover, the growth is 29.1% (inactive) with SF-295 CNS (0.25 µM); 109% (inactive) in the test on SF-295 CNS (10 µM); 15.9% (inactive) with SF-539 CNS (0.25 µM); 103% (inactive) in the test on SF-539 CNS (10 µM); 52.1% (inactive) in the test on UACC-257 melanoma (0.25 µM); 80.7% (inactive) with UACC-257 melanoma (10 µM). In addition, the growth was 41% (inactive) with M14 melanoma (0.25 µM) and 92.2% (inactive) in the test with M14 melanoma (10 µM).
For `COc1ccccc1NC(=O)OCC#CCOC(=O)Nc1ccccc1OC`, the growth in the test with NCI-H226 lung (10 µM unless noted) is 97.8% (inactive) and 90.5% (inactive); in the test with NCI-H322M lung (10 µM unless noted), 112% (inactive) and 98.4% (inactive); in the test with HOP-62 NSCLC (10 µM unless noted) it was 102% (inactive) and 91.8% (inactive); in the test on NCI-H460 lung (10 µM unless noted), 110% (inactive) and 94.7% (inactive); with HOP-92 NSCLC (10 µM unless noted), 83.1% (inactive); with NCI-H522 lung (10 µM unless noted), 80.2% (inactive) and 76.8% (inactive). Further, the growth in the test on A549/ATCC NSCLC (10 µM unless noted) is 101% (inactive) and 87% (inactive); in the test with 786-0 renal (10 µM unless noted), 108% (inactive) and 88.2% (inactive); in the test on COLO 205 colon (10 µM unless noted) it was 107% (inactive) and 120% (inactive); in the test on DU-145 prostate (10 µM unless noted), 146% (inactive) and 96.5% (inactive); in the test on K-562 leukemia (10 µM unless noted) it was 75% (inactive) and 57.3% (inactive); with MALME-3M melanoma (10 µM unless noted), 96.6% (inactive). In addition, the growth with MDA-MB-231 breast (10 µM unless noted) is 102% (inactive) and 105% (inactive); with RXF 393 renal (10 µM unless noted), 102% (inactive) and 90.3% (inactive); in the test with SF-268 CNS (10 µM unless noted), 116% (inactive) and 89.4% (inactive); with SF-295 CNS (10 µM unless noted) it was 105% (inactive) and 94% (inactive); with SF-539 CNS (10 µM unless noted) it was 99.9% (inactive) and 91.6% (inactive); in the test with UACC-257 melanoma (10 µM unless noted) it was 100% (inactive) and 91.1% (inactive). The growth with M14 melanoma (10 µM unless noted) was 106% (inactive) and 95.5% (inactive).
